Experimental data as given in the supplement of paper PMC4466140.

target: AgAbp1; experiment: SPOT peptide array binding signal intensity (averaged, normalized) (arbitrary units (background-subtracted, floor 0; scale differs between SH3 domains)); higher = stronger binding of the SH3 domain to the peptide
Method in brief: (§1)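 GST-fused SH3 domains from four yeast species were expressed in E. coli BL21(DE3), purified on glutathione Sepharose and incubated at 10 μg/ml overnight at 4°C in TBS-based blocking buffer on cellulose membranes carrying synthetic 15-mer peptides, with cysteines replaced by serines. Bound protein was detected with anti-GST antibody, an HRP anti-mouse secondary and luminol, then imaged and quantified with Genespotter. Binding signal is the normalized, background-subtracted spot intensity averaged over replicates, in arbitrary units that differ between domains.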

Binder	SPOT peptide array binding signal intensity
LKHGWKPLRPIKLIS	1400
TSIEIPKRSPLRFTS	9

target: AgBbc1; experiment: as above
Method in brief: as §1

Binder	SPOT peptide array binding signal intensity
LKHGWKPLRPIKLIS	72.8
TSIEIPKRSPLRFTS	41.5

target: AgBem1-D1; experiment: as above
Method in brief: as §1

Binder	SPOT peptide array binding signal intensity
LKHGWKPLRPIKLIS	12
TSIEIPKRSPLRFTS	9

target: AgBzz1-D1; experiment: as above
Method in brief: as §1

Binder	SPOT peptide array binding signal intensity
LKHGWKPLRPIKLIS	31
TSIEIPKRSPLRFTS	27

target: AgBzz1-D2; experiment: as above
Method in brief: as §1

Binder	SPOT peptide array binding signal intensity
LKHGWKPLRPIKLIS	≤ 0
TSIEIPKRSPLRFTS	16

target: AgCyk3; experiment: as above
Method in brief: as §1

Binder	SPOT peptide array binding signal intensity
LKHGWKPLRPIKLIS	≤ 0
TSIEIPKRSPLRFTS	1.5

target: AgFus1; experiment: as above
Method in brief: as §1

Binder	SPOT peptide array binding signal intensity
LKHGWKPLRPIKLIS	141
TSIEIPKRSPLRFTS	≤ 0

target: AgHof1; experiment: as above
Method in brief: as §1

Binder	SPOT peptide array binding signal intensity
LKHGWKPLRPIKLIS	21.5
TSIEIPKRSPLRFTS	6.5

target: AgHse1; experiment: as above
Method in brief: as §1

Binder	SPOT peptide array binding signal intensity
LKHGWKPLRPIKLIS	252
TSIEIPKRSPLRFTS	≤ 0

target: AgLsb1; experiment: as above
Method in brief: as §1

Binder	SPOT peptide array binding signal intensity
LKHGWKPLRPIKLIS	≤ 0
TSIEIPKRSPLRFTS	≤ 0

target: AgLsb4; experiment: as above
Method in brief: as §1

Binder	SPOT peptide array binding signal intensity
LKHGWKPLRPIKLIS	≤ 0
TSIEIPKRSPLRFTS	16.5

target: AgMyo5; experiment: as above
Method in brief: as §1

Binder	SPOT peptide array binding signal intensity
LKHGWKPLRPIKLIS	≤ 0
TSIEIPKRSPLRFTS	2

target: AgNbp2; experiment: as above
Method in brief: as §1

Binder	SPOT peptide array binding signal intensity
LKHGWKPLRPIKLIS	41
TSIEIPKRSPLRFTS	10.5

target: AgRvs167; experiment: as above
Method in brief: as §1

Binder	SPOT peptide array binding signal intensity
LKHGWKPLRPIKLIS	5.33
TSIEIPKRSPLRFTS	2.33

target: AgSho1; experiment: as above
Method in brief: as §1

Binder	SPOT peptide array binding signal intensity
LKHGWKPLRPIKLIS	32
TSIEIPKRSPLRFTS	≤ 0

target: AgSla1-D1-D2; experiment: as above
Method in brief: as §1

Binder	SPOT peptide array binding signal intensity
LKHGWKPLRPIKLIS	206
TSIEIPKRSPLRFTS	≤ 0

target: AgSla1-D3; experiment: as above
Method in brief: as §1

Binder	SPOT peptide array binding signal intensity
LKHGWKPLRPIKLIS	3.5
TSIEIPKRSPLRFTS	≤ 0

target: CaAbp1-D1; experiment: as above
Method in brief: as §1

Binder	SPOT peptide array binding signal intensity
LKHGWKPLRPIKLIS	398
TSIEIPKRSPLRFTS	272

target: CaAbp1-D2; experiment: as above
Method in brief: as §1

Binder	SPOT peptide array binding signal intensity
LKHGWKPLRPIKLIS	1860
TSIEIPKRSPLRFTS	81

target: CaBbc1; experiment: as above
Method in brief: as §1

Binder	SPOT peptide array binding signal intensity
LKHGWKPLRPIKLIS	364
TSIEIPKRSPLRFTS	484

target: CaBem1-D1; experiment: as above
Method in brief: as §1

Binder	SPOT peptide array binding signal intensity
LKHGWKPLRPIKLIS	23
TSIEIPKRSPLRFTS	12

target: CaBzz1-D1; experiment: as above
Method in brief: as §1

Binder	SPOT peptide array binding signal intensity
LKHGWKPLRPIKLIS	≤ 0
TSIEIPKRSPLRFTS	41

target: CaBzz1-D2; experiment: as above
Method in brief: as §1

Binder	SPOT peptide array binding signal intensity
LKHGWKPLRPIKLIS	46.5
TSIEIPKRSPLRFTS	20

target: CaCyk3; experiment: as above
Method in brief: as §1

Binder	SPOT peptide array binding signal intensity
LKHGWKPLRPIKLIS	7
TSIEIPKRSPLRFTS	58.5

target: CaFus1; experiment: as above
Method in brief: as §1

Binder	SPOT peptide array binding signal intensity
LKHGWKPLRPIKLIS	850
TSIEIPKRSPLRFTS	42

target: CaHof1; experiment: as above
Method in brief: as §1

Binder	SPOT peptide array binding signal intensity
LKHGWKPLRPIKLIS	≤ 0
TSIEIPKRSPLRFTS	≤ 0

target: CaHse1; experiment: as above
Method in brief: as §1

Binder	SPOT peptide array binding signal intensity
LKHGWKPLRPIKLIS	193
TSIEIPKRSPLRFTS	≤ 0

target: CaLsb1; experiment: as above
Method in brief: as §1

Binder	SPOT peptide array binding signal intensity
LKHGWKPLRPIKLIS	≤ 0
TSIEIPKRSPLRFTS	≤ 0

target: CaLsb4; experiment: as above
Method in brief: as §1

Binder	SPOT peptide array binding signal intensity
LKHGWKPLRPIKLIS	176
TSIEIPKRSPLRFTS	27

target: CaMyo5; experiment: as above
Method in brief: as §1

Binder	SPOT peptide array binding signal intensity
LKHGWKPLRPIKLIS	≤ 0
TSIEIPKRSPLRFTS	3

target: CaNbp2; experiment: as above
Method in brief: as §1

Binder	SPOT peptide array binding signal intensity
LKHGWKPLRPIKLIS	252
TSIEIPKRSPLRFTS	61

target: CaRvs167; experiment: as above
Method in brief: as §1

Binder	SPOT peptide array binding signal intensity
LKHGWKPLRPIKLIS	14.8
TSIEIPKRSPLRFTS	2

target: CaRvs167-3; experiment: as above
Method in brief: as §1

Binder	SPOT peptide array binding signal intensity
LKHGWKPLRPIKLIS	24.8
TSIEIPKRSPLRFTS	≤ 0

target: CaSho1; experiment: as above
Method in brief: as §1

Binder	SPOT peptide array binding signal intensity
LKHGWKPLRPIKLIS	201
TSIEIPKRSPLRFTS	6

target: CaSla1-D1-D2; experiment: as above
Method in brief: as §1

Binder	SPOT peptide array binding signal intensity
LKHGWKPLRPIKLIS	27.5
TSIEIPKRSPLRFTS	83

target: CaSla1-D3; experiment: as above
Method in brief: as §1

Binder	SPOT peptide array binding signal intensity
LKHGWKPLRPIKLIS	10
TSIEIPKRSPLRFTS	≤ 0

target: ScAbp1; experiment: as above
Method in brief: as §1

Binder	SPOT peptide array binding signal intensity
LKHGWKPLRPIKLIS	296
TSIEIPKRSPLRFTS	21

target: ScBbc1; experiment: as above
Method in brief: as §1

Binder	SPOT peptide array binding signal intensity
LKHGWKPLRPIKLIS	9.75
TSIEIPKRSPLRFTS	5

target: ScBem1-D1; experiment: as above
Method in brief: as §1

Binder	SPOT peptide array binding signal intensity
LKHGWKPLRPIKLIS	9
TSIEIPKRSPLRFTS	≤ 0

target: ScBzz1-D1; experiment: as above
Method in brief: as §1

Binder	SPOT peptide array binding signal intensity
LKHGWKPLRPIKLIS	6.5
TSIEIPKRSPLRFTS	4.5

target: ScBzz1-D2; experiment: as above
Method in brief: as §1

Binder	SPOT peptide array binding signal intensity
LKHGWKPLRPIKLIS	20
TSIEIPKRSPLRFTS	1

target: ScCyk3; experiment: as above
Method in brief: as §1

Binder	SPOT peptide array binding signal intensity
LKHGWKPLRPIKLIS	10
TSIEIPKRSPLRFTS	3

target: ScFus1; experiment: as above
Method in brief: as §1

Binder	SPOT peptide array binding signal intensity
LKHGWKPLRPIKLIS	50
TSIEIPKRSPLRFTS	≤ 0

target: ScHof1; experiment: as above
Method in brief: as §1

Binder	SPOT peptide array binding signal intensity
LKHGWKPLRPIKLIS	≤ 0
TSIEIPKRSPLRFTS	0.5

target: ScHse1; experiment: as above
Method in brief: as §1

Binder	SPOT peptide array binding signal intensity
LKHGWKPLRPIKLIS	478
TSIEIPKRSPLRFTS	20.5

target: ScLsb1; experiment: as above
Method in brief: as §1

Binder	SPOT peptide array binding signal intensity
LKHGWKPLRPIKLIS	16.5
TSIEIPKRSPLRFTS	≤ 0

target: ScLsb2; experiment: as above
Method in brief: as §1

Binder	SPOT peptide array binding signal intensity
LKHGWKPLRPIKLIS	≤ 0
TSIEIPKRSPLRFTS	≤ 0

target: ScLsb3; experiment: as above
Method in brief: as §1

Binder	SPOT peptide array binding signal intensity
LKHGWKPLRPIKLIS	527
TSIEIPKRSPLRFTS	252

target: ScLsb4; experiment: as above
Method in brief: as §1

Binder	SPOT peptide array binding signal intensity
LKHGWKPLRPIKLIS	4
TSIEIPKRSPLRFTS	≤ 0

target: ScMyo3; experiment: as above
Method in brief: as §1

Binder	SPOT peptide array binding signal intensity
LKHGWKPLRPIKLIS	≤ 0
TSIEIPKRSPLRFTS	11.5

target: ScMyo5; experiment: as above
Method in brief: as §1

Binder	SPOT peptide array binding signal intensity
LKHGWKPLRPIKLIS	≤ 0
TSIEIPKRSPLRFTS	2

target: ScNbp2; experiment: as above
Method in brief: as §1

Binder	SPOT peptide array binding signal intensity
LKHGWKPLRPIKLIS	550
TSIEIPKRSPLRFTS	2

target: ScPex13; experiment: as above
Method in brief: as §1

Binder	SPOT peptide array binding signal intensity
LKHGWKPLRPIKLIS	37.5
TSIEIPKRSPLRFTS	2

target: ScRvs167; experiment: as above
Method in brief: as §1

Binder	SPOT peptide array binding signal intensity
LKHGWKPLRPIKLIS	≤ 0
TSIEIPKRSPLRFTS	101

target: ScSho1; experiment: as above
Method in brief: as §1

Binder	SPOT peptide array binding signal intensity
LKHGWKPLRPIKLIS	1040
TSIEIPKRSPLRFTS	0.5

target: ScSla1-D1-D2; experiment: as above
Method in brief: as §1

Binder	SPOT peptide array binding signal intensity
LKHGWKPLRPIKLIS	50
TSIEIPKRSPLRFTS	≤ 0

target: ScSla1-D3; experiment: as above
Method in brief: as §1

Binder	SPOT peptide array binding signal intensity
LKHGWKPLRPIKLIS	6.5
TSIEIPKRSPLRFTS	30.2

target: SpAbp1-D1; experiment: as above
Method in brief: as §1

Binder	SPOT peptide array binding signal intensity
LKHGWKPLRPIKLIS	166
TSIEIPKRSPLRFTS	206

target: SpBbc1; experiment: as above
Method in brief: as §1

Binder	SPOT peptide array binding signal intensity
LKHGWKPLRPIKLIS	0.75
TSIEIPKRSPLRFTS	≤ 0

target: SpBzz1-D1; experiment: as above
Method in brief: as §1

Binder	SPOT peptide array binding signal intensity
LKHGWKPLRPIKLIS	362
TSIEIPKRSPLRFTS	162

target: SpBzz1-D2; experiment: as above
Method in brief: as §1

Binder	SPOT peptide array binding signal intensity
TSIEIPKRSPLRFTS	≤ 0

target: SpCyk3; experiment: as above
Method in brief: as §1

Binder	SPOT peptide array binding signal intensity
TSIEIPKRSPLRFTS	2

target: SpHof1; experiment: as above
Method in brief: as §1

Binder	SPOT peptide array binding signal intensity
TSIEIPKRSPLRFTS	73

target: SpHof1-2; experiment: as above
Method in brief: as §1

Binder	SPOT peptide array binding signal intensity
TSIEIPKRSPLRFTS	8.75

target: SpHof1-3; experiment: as above
Method in brief: as §1

Binder	SPOT peptide array binding signal intensity
TSIEIPKRSPLRFTS	25.5

target: SpHse1; experiment: as above
Method in brief: as §1

Binder	SPOT peptide array binding signal intensity
TSIEIPKRSPLRFTS	76.8

target: SpLsb1; experiment: as above
Method in brief: as §1

Binder	SPOT peptide array binding signal intensity
TSIEIPKRSPLRFTS	≤ 0

target: SpLsb4; experiment: as above
Method in brief: as §1

Binder	SPOT peptide array binding signal intensity
TSIEIPKRSPLRFTS	376

target: SpMyo1; experiment: as above
Method in brief: as §1

Binder	SPOT peptide array binding signal intensity
TSIEIPKRSPLRFTS	12.5

target: SpNbp2; experiment: as above
Method in brief: as §1

Binder	SPOT peptide array binding signal intensity
TSIEIPKRSPLRFTS	≤ 0

target: SpPex13; experiment: as above
Method in brief: as §1

Binder	SPOT peptide array binding signal intensity
TSIEIPKRSPLRFTS	≤ 0

target: SpRvs167; experiment: as above
Method in brief: as §1

Binder	SPOT peptide array binding signal intensity
TSIEIPKRSPLRFTS	94

target: SpSla1-D1-D2; experiment: as above
Method in brief: as §1

Binder	SPOT peptide array binding signal intensity
TSIEIPKRSPLRFTS	1

target: SpSla1-D3; experiment: as above
Method in brief: as §1

Binder	SPOT peptide array binding signal intensity
TSIEIPKRSPLRFTS	≤ 0
